Results reported in PubChem BioAssay (Tox21).
Records with an inconclusive call do not appear. The source made the active and inactive calls. Unless noted, calls come from the whole dose curve; as a rule, active = well fitted curve in the direction sought with a large enough effect in the repeat runs; inconclusive = weak or mixed curves; inactive = no such curve, though single readings can be large; an effect the other way counts as inactive or inconclusive.

Assays:
[1] = qHTS assay to identify small molecule antagonists of the estrogen receptor alpha (ER-alpha) signaling pathway using the BG1 cell line in the presence of 0.1 nM 17-beta-estradiol - cell viability counter screen (AID 1259241); note: nearly all actives have a fitted effect of over 40% in size
Outline: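 Estradiol-stimulated (0.1 nM) VM7Luc4E2 cells exposed to compounds 22 hr; viability measured by fluorescence of cleaved CellTiter-Fluor substrate after 30 min.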

[2] = qHTS assay to identify small molecule antagonists of the androgen receptor (AR) signaling pathway using the MDA cell line in the presence of 0.5 nM R1881 - cell viability counter screen (AID 1259242); note: nearly all actives have a fitted effect of over 45% in size
Outline: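 Live-cell protease activity was measured by CellTiter-Fluor fluorescence after 30 min. Before that, MDA-kb2 MMTV-luciferase cells had 16 hr at 37C without CO2, exposed to test compounds and 0.5 nM R1881 final.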

[3] = qHTS assay to identify small molecule phospholipidosis (PLD) inducers (AID 1259344; active = well fitted curve in the direction sought with a large enough effect; an effect the other way counts as inactive or inconclusive)
Outline: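 Accumulated phospholipid, stained red by LipidTOX during 24 h compound treatment of HepG2 cells at 37 C, is quantified from images as pit number and intensity, normalised per cell using Hoechst-stained nuclei.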

[4] = qHTS assay to identify small molecule HDAC inhibitors (AID 1259364); note: nearly all actives have a fitted effect of over 45% in size; note: potency is the fitted concentration of half-maximal effect; for activity change, negative = inhibition: top concentration of the series differs between compounds
Outline: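 Luminescence read after 30 min room-temperature HDAC-Glo incubation measures cellular class I/II HDAC activity. Compounds were applied for 2 hr at 37 C to HCT-116 wild-type cells seeded the day before.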

[5] = qHTS assay to identify small molecule HDAC inhibitors - cell viability counter screen (AID 1259365); note: series mostly up to about 92 µM; nearly all actives have a fitted effect of over 50% in size
Outline: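 After overnight seeding at 1,500 cells per well, wild-type HCT-116 cultures took up compounds in DMSO for 2hr at 37 C. Viable cell content came from luminescence with CellTiter-Glo.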

[6] = qHTS assay to identify small molecule agonists of the sonic hedgehog signaling (Shh) pathway - cell viability counter screen (AID 1259366); note: nearly all actives have a fitted effect of over 50% in size
Outline: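 Same-well cytotoxicity read. Gli1-Luc reporter 3T3 cells; compounds 24hr, 37C/5% CO2; CellTiter-Fluor fluorescence.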

[7] = qHTS assay to identify small molecule antagonists of the sonic hedgehog signaling (Shh) pathway - cell viability counter screen (AID 1259367); note: nearly all actives have a fitted effect of over 55% in size
Outline: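 CellTiter-Fluor signal in conditioned medium-stimulated 3T3 Gli1-Luc cells, 23 hr compound exposure, 37C.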

[8] = qHTS assay to identify small molecule agonists of the sonic hedgehog signaling (Shh) pathway (AID 1259368; calls by dose curve;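 note: NIH/3T3-derived 3T3Gli1-Luc cells carrying a stable Gli1-driven firefly luciferase reporter; series mostly up to about 92 µM; nearly all actives have a fitted effect of over 15% in size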)
Outline: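 Luminescence was read after 30 min at room temperature with luciferase reagent. Before that, 3T3Gli1-Luc cells (NIH/3T3 clone, stable Gli1-Luc reporter; 2,000/well) were exposed to compounds for 24 hr at 37C, 5% CO2, compounds being added 4 hr post-plating.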

[9] = qHTS assay to identify small molecule antagonists of the sonic hedgehog signaling (Shh) pathway (AID 1259369; calls by dose curve; note: nearly all actives have a fitted effect of over 45% in size)
Outline: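 Antagonist mode: compound added to 3T3 Gli1-Luc cells followed by conditioned-medium stimulation, 24 h at 37 C, 5% CO2. Inhibition taken as loss of Gli1-driven luciferase luminescence.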

[10] = biological target: Estrogen receptor beta (Homo sapiens) (UniProt Q92731); assay: qHTS assay to identify small molecule agonists of the estrogen receptor beta (ER-beta) signaling pathway (AID 1259377; active = well fitted activation curve with a large enough effect in the signal ratio in the repeat runs, not every such curve was filed as active; the % refers to the signal ratio)
Estrogen receptor beta (Homo sapiens), sequence (Q92731 whole entry, looked up): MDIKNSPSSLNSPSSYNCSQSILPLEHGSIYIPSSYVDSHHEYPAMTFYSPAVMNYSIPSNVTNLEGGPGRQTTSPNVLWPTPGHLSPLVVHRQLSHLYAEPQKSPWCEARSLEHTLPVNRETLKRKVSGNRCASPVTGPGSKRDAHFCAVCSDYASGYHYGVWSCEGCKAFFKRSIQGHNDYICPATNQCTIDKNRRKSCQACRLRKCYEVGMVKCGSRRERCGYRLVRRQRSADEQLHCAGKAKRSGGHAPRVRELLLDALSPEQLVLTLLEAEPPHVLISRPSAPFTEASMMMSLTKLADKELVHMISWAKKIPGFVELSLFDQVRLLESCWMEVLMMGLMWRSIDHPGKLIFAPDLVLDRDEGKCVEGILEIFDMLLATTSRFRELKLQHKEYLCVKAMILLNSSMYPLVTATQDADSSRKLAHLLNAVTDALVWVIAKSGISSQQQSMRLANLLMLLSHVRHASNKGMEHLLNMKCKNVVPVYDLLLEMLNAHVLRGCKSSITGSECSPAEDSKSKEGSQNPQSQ
Outline: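 Read-out: beta-lactamase FRET fluorescence. Cell line: ER-beta-UAS-bla HEK293T in 2% charcoal-stripped FBS. Exposure: 16 hr at 37C. Substrate step: 2 h at room temperature.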

[11] = qHTS assay to identify small molecule agonists of the androgen receptor (AR) signaling pathway in the presence of an antagonist - cell viability counter screen (AID 1259379);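 note: MDA-kb2 human breast cancer cells carrying an MMTV luciferase reporter; series mostly up to about 92 µM; nearly all actives have a fitted effect of over 25% in size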
Outline: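 Cytotoxicity counter-screen run in the same wells as the nilutamide-challenged (3.0 µM final) AR agonist assay in MDA-kb2 cells. Compounds tested at 15 concentrations for 16 h, 37 °C without CO2; CellTiter-Fluor fluorescence read.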

[12] = qHTS assay to identify small molecule agonists of the estrogen receptor beta (ER-beta) signaling pathway - cell viability counter screen (AID 1259380); note: nearly all actives have a fitted effect of over 30% in size
Outline: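 Cell viability counter screen: CellTiter-Glo luminescence (30 min, room temperature) measured in the same wells as the beta-lactamase readout, after 16 hr compound exposure at 37C of ER-beta-bla HEK293T cells in 2% charcoal-stripped FBS medium.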

[13] = qHTS assay to identify small molecule antagonists of the estrogen receptor beta (ER-beta) signaling pathway - cell viability counter screen (AID 1259382);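 note: HEK293T cells carrying ER-beta-UAS-bla reporter stimulated with estradiol; series mostly up to about 92 µM; nearly all actives have a fitted effect of over 55% in size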
Outline: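 Cytotoxicity was measured in the same wells by CellTiter-Glo luminescence after 30 min at room temperature. Cells were ER-beta-bla HEK293T in charcoal-stripped serum, given compound together with 1 nM E2 and incubated 16 h at 37C.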

[14] = biological target: Estrogen receptor (Homo sapiens) (UniProt P03372); assay: qHTS assay to identify small molecule agonists of the estrogen receptor alpha (ER-alpha) signaling pathway in the presence of an antagonist (AID 1259383; calls by dose curve; note: top concentration of the series differs between compounds; nearly all actives have a fitted effect of over 15% in size)
Estrogen receptor (Homo sapiens), sequence (P03372 whole entry, looked up): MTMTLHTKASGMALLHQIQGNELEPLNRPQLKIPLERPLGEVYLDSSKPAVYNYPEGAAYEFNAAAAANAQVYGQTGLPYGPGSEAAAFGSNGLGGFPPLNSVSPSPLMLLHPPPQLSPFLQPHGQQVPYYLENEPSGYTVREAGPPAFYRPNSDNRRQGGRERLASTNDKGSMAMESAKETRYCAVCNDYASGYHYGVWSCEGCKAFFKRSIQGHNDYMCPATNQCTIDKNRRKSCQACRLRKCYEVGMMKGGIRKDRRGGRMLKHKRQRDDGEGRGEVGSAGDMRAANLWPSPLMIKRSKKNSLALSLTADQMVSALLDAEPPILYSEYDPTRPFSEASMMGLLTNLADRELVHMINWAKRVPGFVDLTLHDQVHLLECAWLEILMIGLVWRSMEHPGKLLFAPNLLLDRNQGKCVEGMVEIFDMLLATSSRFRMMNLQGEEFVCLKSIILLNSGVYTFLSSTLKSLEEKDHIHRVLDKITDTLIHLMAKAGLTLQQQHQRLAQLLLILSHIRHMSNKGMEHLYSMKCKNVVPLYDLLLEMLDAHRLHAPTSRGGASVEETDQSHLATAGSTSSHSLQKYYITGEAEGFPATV
Outline: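 Agonist-mode confirmation run in the presence of 10.0nM (final) ICI-182,780 antagonist. The reporter was ERE-driven luciferase in VM7Luc4E2 cells, grown in charcoal-stripped serum. Cells were exposed to 15-concentration compound series for 22hr, then ONE-Glo luminescence was read.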

[15] = qHTS assay to identify small molecule agonists or antagonists of the thyroid stimulating hormone receptor (TSHR) signaling pathway - wild type cell line counter screen (AID 1259384; calls by dose curve)
Outline: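 Counter screen in untransfected Hek293: compounds (15-point titration, triplicate) plus phosphodiesterase inhibitor Ro20-1724 added after 18 h plating; 30 min RT. Intracellular cAMP via competitive d2/cryptate immunoassay, 1 h incubation.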

[16] = biological target: Thyrotropin receptor (Homo sapiens) (UniProt P16473); assay: qHTS assay to identify small molecule antagonists of the thyroid stimulating hormone receptor (TSHR) signaling pathway (AID 1259385; calls by dose curve; note: nearly all actives have a fitted effect of over 20% in size)
Thyrotropin receptor (Homo sapiens), sequence (P16473 whole entry, looked up): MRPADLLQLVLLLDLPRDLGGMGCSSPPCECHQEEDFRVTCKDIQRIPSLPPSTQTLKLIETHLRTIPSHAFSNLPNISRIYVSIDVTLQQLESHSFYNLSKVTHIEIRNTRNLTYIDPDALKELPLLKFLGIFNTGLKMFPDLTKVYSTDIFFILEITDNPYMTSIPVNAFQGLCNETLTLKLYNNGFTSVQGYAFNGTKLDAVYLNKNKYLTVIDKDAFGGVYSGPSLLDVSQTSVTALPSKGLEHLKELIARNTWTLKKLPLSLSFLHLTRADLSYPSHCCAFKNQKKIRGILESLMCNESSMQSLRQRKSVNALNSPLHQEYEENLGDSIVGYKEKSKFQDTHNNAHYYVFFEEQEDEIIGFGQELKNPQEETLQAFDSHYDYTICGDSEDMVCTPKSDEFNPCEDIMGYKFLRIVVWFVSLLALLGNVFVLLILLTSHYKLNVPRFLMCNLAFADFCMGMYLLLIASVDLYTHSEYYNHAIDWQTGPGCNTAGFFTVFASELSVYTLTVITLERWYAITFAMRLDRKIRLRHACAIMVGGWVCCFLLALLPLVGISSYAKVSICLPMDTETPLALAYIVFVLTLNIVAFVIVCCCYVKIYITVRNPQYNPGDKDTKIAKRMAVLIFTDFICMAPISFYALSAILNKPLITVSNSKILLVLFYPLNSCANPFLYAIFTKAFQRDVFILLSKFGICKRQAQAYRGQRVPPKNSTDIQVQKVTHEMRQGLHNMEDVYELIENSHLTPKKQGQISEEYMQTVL
Outline: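 Antagonist mode: compound-treated TSHR-expressing HEK293 cells were stimulated with 1.5 ng/mL TSH (final) in presence of Ro20-1724 for 30 min at RT. HTRF cAMP detection after 1 h; each compound tested at 15 concentrations, triplicate.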

[17] = biological target: Estrogen receptor beta (Homo sapiens) (UniProt Q92731); assay: qHTS assay to identify small molecule antagonists of the estrogen receptor beta (ER-beta) signaling pathway (AID 1259378; active = well fitted inhibition curve with a large enough effect in the signal ratio in the repeat runs, not every such curve was filed as active; the % refers to the signal ratio)
Outline: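 Antagonist mode: compounds added to beta-lactamase reporter HEK293T ER-beta-UAS cells stimulated with E2 (1nM final), 16 hr at 37C. LiveBLAzer B/G FRET substrate, 2 hours room temperature, fluorescence read-out.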

[18] = biological target: Estrogen receptor (Homo sapiens) (UniProt P03372); assay: qHTS assay to identify small molecule antagonists of the estrogen receptor alpha (ER-alpha) signaling pathway using the BG1 cell line in the presence of 0.1 nM 17-beta-estradiol (AID 1259244); note: nearly all actives have a fitted effect of over 50% in size
Outline: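 Luciferase luminescence (ONE-Glo, 30 min at room temperature) was read after 22 hr at 37C exposure to compounds plus 17beta-estradiol at 0.1 nM final. Cells were VM7Luc4E2 with endogenous ER-alpha and an ERE-driven luciferase, pre-cultured 5 days in hormone-depleted medium.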
% is set by controls: 0 for no effect and ±100 for the full control effect.

CC(C)C1CCC(C(=O)N[C@H](Cc2ccccc2)C(=O)O)CC1 (stereo partly specified)
inactive: Potency [1] | Potency [2] | Potency [3] | Potency [4] | Potency [5] | Potency [6] | Potency [7] | Potency [8] | Potency [9] | Potency [10] | Potency [11] | Potency [12] | Potency [13] | Potency [14] | Potency [15] | Potency [16]

Cc1ccccc1S(N)(=O)=O
inactive: Potency [1] | Potency [2] | Potency [4] | Potency [5] | Potency [6] | Potency [7] | Potency [8] | Potency [9] | Potency [11] | Potency [12] | Potency [13] | Potency [15] | Potency [16]

CC1CCCO1 (stereo unspecified)
inactive: Potency [1] | Potency [2] | Potency [4] | Potency [5] | Potency [6] | Potency [7] | Potency [8] | Potency [9] | Potency [10] | Potency [12]

CC[C@@H](CO)NCCN[C@@H](CC)CO
inactive: Potency [1] | Potency [2] | Potency [3] | Potency [4] | Potency [5] | Potency [6] | Potency [7] | Potency [8] | Potency [9] | Potency [10] | Potency [17] | Potency [11] | Potency [12] | Potency [13] | Potency [15] | Potency [16]

CC(C(=O)O)c1ccc(C(=O)c2cccs2)cc1 (stereo unspecified)
inactive: Potency [1] | Potency [2] | Potency [3] | Potency [5] | Potency [6] | Potency [7] | Potency [8] | Potency [9] | Potency [10] | Potency [11] | Potency [12] | Potency [13]
active: Potency [4] 29.8 µM

O=C(O)c1cccc(C[C@@H]2COc3ccc(OCc4nc5cc(F)ccc5s4)cc3[C@@H]2O)c1
inactive: Potency [1] | Potency [2] | Potency [4] | Potency [5] | Potency [6] | Potency [7] | Potency [8] | Potency [9] | Potency [10] | Potency [17] | Potency [11] | Potency [12] | Potency [13] | Potency [14] | Potency [15] | Potency [16]

Cc1cccc2sc(N)nc12
inactive: Potency [1] | Potency [2] | Potency [4] | Potency [5] | Potency [6] | Potency [7] | Potency [8] | Potency [9] | Potency [10] | Potency [11] | Potency [12] | Potency [13] | Potency [14] | Potency [15] | Potency [16]

CCCCCCCCCCCCCCN(C)C
inactive: activity change, negative = cytotoxicity [1] 0.479% [at 19 µM] | viability change, negative = cytotoxic [2] -2.29% [at 19 µM] | activity change, negative = inhibition [18] 15.5% [at 19 µM] | activity change, negative = inhibition [4] 1.53% [at 19 µM] | viability change, negative = cytotoxic [6] -0.743% [at 19 µM] | viability change, negative = cytotoxic [7] 4.21% [at 19 µM] | activity change, negative = inhibition [9] 19.6% [at 19 µM] | activation [10] -2.25% [at 19 µM] | activity, negative = inhibition [17] 3.58% [at 19 µM] | activity change, negative = cytotoxicity [11] -0.611% [at 19 µM] | activity change, negative = cytotoxicity [12] -12.9% [at 19 µM] | activity change, negative = cytotoxicity [13] -7.95% [at 19 µM] | activation [14] 2.36% [at 19 µM] | cAMP activity change [15] -2.36% [at 18.9 µM, active compounds read high] | activity change, negative = inhibition [16] -0.0954% [at 19 µM]

CC(=O)OCC(=O)[C@@]1(OC(C)=O)[C@@H](C)C[C@H]2[C@@H]3C[C@H](F)C4=CC(=O)C=C[C@]4(C)[C@@]3(F)[C@@H](O)C[C@@]21C
inactive: Potency [1] | Potency [2] | Potency [3] | Potency [4] | Potency [5] | Potency [6] | Potency [7] | Potency [8] | Potency [10] | Potency [17] | Potency [11] | Potency [13] | Potency [15] | Potency [16]

CC(C)c1ccc(C#N)cc1
inactive: Potency [1] | Potency [2] | Potency [18] | Potency [4] | Potency [7] | Potency [8] | Potency [9] | Potency [10] | Potency [17] | Potency [11] | Potency [12] | Potency [14] | Potency [15] | Potency [16]

CCCOC(=O)c1c(Cl)c(Cl)c(Cl)c(Cl)c1C(=O)OCCC
inactive: Potency [1] | Potency [2] | Potency [4] | Potency [5] | Potency [6] | Potency [7] | Potency [8] | Potency [9] | Potency [10] | Potency [17] | Potency [11] | Potency [12] | Potency [13]

O=C(O)CCC(=O)OC[C@@H](NC(=O)C(Cl)Cl)[C@H](O)c1ccc([N+](=O)[O-])cc1
inactive: Potency [1] | Potency [2] | Potency [3] | Potency [4] | Potency [5] | Potency [6] | Potency [8] | Potency [9] | Potency [11] | Potency [12] | Potency [13]
